Rows were chosen to be rich in hits. Some 6.5% of all compounds tested hit in one or more screens of this group.
HCMV inh: blocks human cytomegalovirus replication; HFF cells, HCMV-luciferase reporter, 72 h; hits give low values; activity change, negative = inhibition, % at 57.5 µM; 4.5% of 410,000 active; in the data active means activity change below about -60%; inconclusive means no clear call, values can overlap the other calls; inactive means above about -39%
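Inhibition of viral replication was scored as loss of reporter luminescence in HFFs infected with HCMV-luciferase (MOI 1 PFU/cell) for 72 h; compounds tested at 2 doses, normalized to buffer and Salinomycin controls.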
MARV entry inh: Marburg virus entry inhibition; Potency, µM (top dose mostly 37.8 µM), for inactives: top-dose activity change, negative = inhibition, usual class: inhibitors; Marburg virus pseudotyped entry inhibition, cell reporter; 1.8% of 300,000 active; AID 540276; calls by dose curve; tested in HEK293 cells; further: potency means the concentration at half of the fitted maximal effect
FMDV antiviral: antivirals against foot and mouth disease virus; FMDV antiviral cell-based qHTS; Potency, µM (titrated, usually from 57.9 µM), without a hit: at the highest dose activity change, negative = inhibition, actives largely listed as inhibitors; 1.2% of 410,000 active; calls by dose curve; tested in HEK293T cells; further: read-out not given here; potency means the concentration at half of the fitted maximal effect; nearly all actives have a fitted effect of over 45% in size
LASV entry inh: inhibitors of Lassa virus binding or cell entry | Lassa virus pseudotype entry inhibition, cell reporter | Potency, µM (titrated, usually from 37.9 µM), inactives show at the highest dose activity change, negative = inhibition, hits mostly inhibitors | 1.2% of 300,000 active; calls by dose curve; tested in HEK293 cells; further: potency means the concentration at half of the fitted maximal effect; nearly all actives have a fitted effect of over 50% in size
Vaccinia mCherry: inhibitors of vaccinia virus infection (mCherry reporter signal) | Potency, µM (series often up to 36.5 µM), for inactives: at the top dose activity change, negative = inhibition, actives largely listed as inhibitors | 0.63% of 310,000 active | AID 720579 | Vaccinia virus mCherry reporter infection, fluorescence; calls by dose curve; tested in A549 cells; further: potency means the concentration at half of the fitted maximal effect; nearly all actives have a fitted effect of over 35% in size
VACV Venus inh: vaccinia inhibition (Venus reporter); Vaccinia virus Venus reporter expression, fluorescence; 0.46% of 330,000 active; Potency, µM (titrated, usually from 36.5 µM), for inactives: top-dose activity change, negative = inhibition, most hits filed as inhibitors; calls by dose curve; tested in A549 cells; further: potency means the concentration at half of the fitted maximal effect; nearly all actives have a fitted effect of over 30% in size
The depositor's hits bear a star; i = inactive; ? = inconclusive; / = not tested or not shown; + = active, no number; [ ] = another dose, or the depositor's remark. On the % scale 0 is the no-effect control and ±100 the full control effect.

SMILES	HCMV inh	MARV entry inh	FMDV antiviral	LASV entry inh	Vaccinia mCherry	VACV Venus inh
COc1cc2ccccc2cc1C(=O)N1CCN(c2ccccn2)CC1	-62.7*	?	-12.7%	-24.6%	i	0.5%
Cc1onc(-c2ccccc2)c1C(=O)N/N=C/c1c[nH]c2ccccc12	72.8	2.6%[46.1 µM]	?	10µM*	-40.2%	-17.4%
O=C(Nc1ccc(N2CCOCC2)c(S(=O)(=O)Nc2ccccc2Cl)c1)c1ccccc1	-22.3	/	44.3%	/	/	/
CSc1ccc(CN2CCC(C)(Oc3ccc(F)cc3)C2)cc1 (stereo not given)	5.0	/	-16.8%	/	1.8%	-3.2%
O=C(c1ccc(S(=O)(=O)NCc2ccco2)cc1)N1CCN(Cc2ccc3c(c2)OCO3)CC1	-68.4*	-15.9%	-16.3%	?	?	-20.0%
Cc1ccc(O)c(NC(=O)COCc2cc(-c3ccco3)on2)c1	+	/	-8.3%	?	-7.8%	-27.8%
CCN1CCN(CCNC(=O)c2ccc3nc(-c4cccc(C)c4)c(-c4cccc(C)c4)nc3c2)CC1	-108.8*	/	-18.9%	/	/	/
Cc1cc2oc(C(=O)Nc3ccc(S(=O)(=O)Nc4nccs4)cc3)cc(=O)c2cc1Cl	-78.9*	/	-7.8%	/	/	/
O=C(NC(=S)Nc1ccccc1C(=O)O)c1cncc(Br)c1	8.8	6.4%	-1.7%	13.7%	-3.9%	-4.6%
Cc1cccc(CSc2ncc(Cl)c(C(=O)Nc3nnc(C)s3)n2)c1	-9.8	-14.0%[46.1 µM]	11.5%	20.1%[46.1 µM]	-0.1%	-5.7%
CC(=O)N1CCc2cc(S(=O)(=O)C(C)CC(=O)NCc3ccco3)ccc21 (stereo not given)	?	/	-3.7%	/	-4.9%	0.3%
C=C(C)COc1ccc(-c2n[nH]c(C)c2-c2ccc(OC)c(OC)c2)c(O)c1	-83.8*	?	?	0.631µM*	?	?
O=C(Nc1ccc(Cl)cc1)c1cc(S(=O)(=O)NC2CCCCCC2)ccc1F	-66.8*	/	1.4%	?	?	?
O=C(NCCc1c[nH]c2ccccc12)O[C@H]1CC[C@@]23CCCN2C(=O)CCC[C@H]3[C@H]1Cc1ccccc1	15.6	/	/	/	/	/
Cc1cc(NC(=O)N(C)CCc2c(C)nn(C)c2C)ccc1Br	15.4	/	11.7%	-20.3%[46.1 µM]	-11.1%	2.1%
COc1cc(/C=N/NC(=O)CCOc2ccccc2C)cc(Br)c1O	-30.6	-24.0%[46.1 µM]	-14.6%	-0.1%	-14.9%	-13.3%
Nc1ccc(C(=O)OCC(=O)N2c3ccccc3Sc3ccccc32)cc1[N+](=O)[O-]	?	20.6µM*	-8.3%	15.8µM*	-9.2%	-20.4%
Cc1cccc(CS(=O)(=O)c2ncc(Cl)c(C(=O)Nc3c(C)cccc3C)n2)c1	?	/	-10.7%	/	/	/
COc1ccc(/C=C/c2ccc3ccccc3[n+]2C)cc1OC	/	/	57.0%	/	-15.8%	?
COc1ccccc1-c1nnc(C2CCN(S(=O)(=O)c3ccccc3)CC2)o1	-12.1	-1.5%[46.1 µM]	2.9%	8.6%[46.1 µM]	-13.7%	-10.9%
COc1cccc(-c2cc(C(=O)NCC3CCCO3)c3cc(Br)cc(C)c3n2)c1 (stereo not given)	-60.3*	/	-15.7%	/	/	/
COc1ccc(/C=C/C(=O)c2ccc3ccccc3c2O)cc1CN1CCOCC1	-21.0	1.7%	?	18.8%	-10.4%	0.1%
CC(C)c1ccc(-c2nnc3n(CCc4ccccc4)c(=O)c4ccccc4n23)cc1	15.8	4.8%[46.1 µM]	28.2µM*	-1.6%[46.1 µM]	-25.9%	-9.4%
Cc1onc(-c2ccccc2)c1-c1ccnc(N)n1	48.9	1.4%	-15.7%	17.6%	-20.7%	-23.7%
Cn1c(=NC(=O)CCl)sc2ccccc21	-99.4*	?	?	?	?	-28.5%
SMILES	HCMV inh	MARV entry inh	FMDV antiviral	LASV entry inh	Vaccinia mCherry	VACV Venus inh
CC(C)OC(=O)c1cc2c(ccn2C)n1CC(=O)N(Cc1ccccc1)c1ccc(F)cc1	6.9	5.17µM*	0.0%	5.01µM*	?	-19.4%
COc1ccc(C(=O)/C(C#N)=N/Nc2cccc([N+](=O)[O-])c2)cc1	-98.3*	14.6µM*	?	10.3µM*	/	/
Cc1ccc(S(=O)(=O)N2C[C@H]3C(=O)C[C@@H](c4ccccc4)N(S(C)(=O)=O)[C@H]3C[C@H]2c2ccccc2)cc1	-94.7*	/	-1.3%	/	12.5%	-4.8%
O=C(NC1CCN(Cc2ccccc2)CC1)c1ccccc1Cl	-16.0	/	5.3%	/	/	/
O=C(NCCc1ccccc1Cl)c1ccc(Cn2c(=O)c3cccn3c3cccnc32)cc1	-83.6*	/	-9.7%	-19.5%[46.1 µM]	?	?
CC(NC(=O)c1ccco1)C(=O)N1CCN(c2cccc(C(F)(F)F)c2)CC1 (stereo not given)	?	/	-12.0%	/	/	/
COc1ccc(N2C(=O)/C(=C/c3ccc(C)o3)C(=O)NC2=S)cc1	34.2	/	?	/	/	/
COc1ccc2nc(NC(=O)c3cccc(-c4cc5ccccc5oc4=O)c3)sc2c1	1.3	?	-16.8%	?	?	12.6µM*
O=C(NCc1cccnc1)/C(=C/c1ccc(-c2ccc(Cl)cc2)o1)S(=O)(=O)c1ccccc1	/	?	3.55µM*	18.3µM*	/	/
COCCOC(=O)C1=C(C)NC(C)=C(C(=O)OC/C=C/c2ccccc2)C1c1cccc([N+](=O)[O-])c1 (stereo not given)	/	?	?	8.2µM*	/	/
COCCCn1c(=O)c2sccc2n2c(CCCC(=O)NCc3ccc(OC)cc3)nnc12	3.3	10.9%[46.1 µM]	36.2%	0.8%[46.1 µM]	-12.4%	-2.4%
CCN1/C(=C/C=C/C=C/c2sc3ccccc3[n+]2CC)Sc2ccccc21	/	4.61µM*	/	1.84µM*	48.0%	89.8%
O=C(NC1CCCCC1)N1CCN(C(c2ccccc2)c2ccccc2)CC1	-12.7	?	/	13µM*	-11.2%	-15.2%
CC(=O)c1ccc(Nc2nc(C(N)CC(C)C)cs2)cc1 (stereo not given)	2.4	/	-16.8%	/	?	-25.2%
COc1ccccc1C(=O)Nc1ccc(Cc2ccncc2)cc1	-2.7	-31.7%	-17.2%	-1.9%	-6.5%	-13.0%
O=C(COC(=O)c1ccccc1O)NC12CC3CC(CC(C3)C1)C2	-4.4	?	-20.7%	-9.4%	-24.0%	-8.9%
O=C(c1cccc(S(=O)(=O)N2CCc3ccccc32)c1)N1CCN(c2ccccc2)CC1	?	?	-12.0%	3.98µM*	-25.4%	-10.1%
Cc1cc(Br)ccc1NC(=O)CN(C)C(=O)c1cc([N+](=O)[O-])ccc1N1CCOCC1	3.1	-24.6%	-14.3%	-27.9%	-20.3%	-15.8%
Cc1[nH]nc(-c2cccnc2)c1N=NN(C)C	62.4	7.08µM*	?	?	?	?
CN(c1ccc(F)cc1)S(=O)(=O)N1CCCC(C(=O)NCCc2ccccc2)C1 (stereo not given)	12.5	/	-13.9%	-29.1%[46.1 µM]	-8.4%	-9.2%
NC1C(N)C(N)C1N (stereo not given)	/	/	/	/	-6.3%	-11.6%
C/C(=N\NC(=O)C1CCCN(S(=O)(=O)c2ccccc2)C1)c1ccccn1 (stereo not given)	-92.6*	?	?	?	?	?
